According to PubChem BioAssay (Tox21):
Results filed as inconclusive are left out. Activity calls are given as the source filed them. Unless noted, calls come from the whole dose curve; as a rule, active = well fitted curve in the direction sought with a large enough effect in the repeat runs; inconclusive = weak or mixed curves; inactive = no such curve, though single readings can be large; an effect the other way counts as inactive or inconclusive.

Columns and labels:
[1] = qHTS assay to identify aromatase inhibitors - cell viability counter screen (AID 743084); settings: MCF-7 aro ERE viability, CellTiter-Fluor, 24 h; series mostly up to 70.3 µM;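 note: cells stimulated with testosterone during compound exposure; nearly all actives have a fitted effect of over 55% in size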
[2] = qHTS assay to identify small molecule that activate the aryl hydrocarbon receptor (AhR) signaling pathway - cell viability counter screen (AID 743086); settings: HepG2-AhR-luc viability, CellTiter-Fluor, 24 h; series mostly up to 70.3 µM;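 note: HepG2 liver cells carrying the AhR DRE luciferase reporter; nearly all actives have a fitted effect of over 45% in size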
In short: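 HepG2-AhR-luc (HG2L7.5c1) cells, 4000/well, were preincubated 5 h at 37C, exposed to compound in qHTS format for 24 hr at 37C, then given CellTiter-Fluor for 30 min; viability was read as fluorescence in the reporter wells.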

[3] = target: Peroxisome proliferator-activated receptor gamma (Homo sapiens) (UniProt P37231); assay: qHTS assay to identify small molecule agonists of the peroxisome proliferator-activated receptor gamma (PPARg) signaling pathway (AID 743094; active = well fitted activation curve with a large enough effect in the signal ratio in the repeat runs, not every such curve was filed as active; the % refers to the signal ratio); settings: HEK293H PPARg-UAS-bla, beta-lactamase FRET ratio, 17 h; series mostly up to 57 µM
In short: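 Cell-based bla reporter, HEK293H background, PPARg-driven UAS. Pre-incubation 5 h, 37C, 5% CO2. Compound 17 h, 37C. Substrate 1 h RT; fluorescence.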

[4] = target: Peroxisome proliferator-activated receptor gamma (Homo sapiens) (UniProt P37231); assay: qHTS assay to identify small molecule antagonists of the peroxisome proliferator-activated receptor gamma (PPARg) signaling pathway (AID 743191; calls by dose curve; note: nearly all actives have a fitted effect of over 30% in size); settings: HEK293H PPARg-UAS-bla, beta-lactamase ratio, antagonist, 17 h; series mostly up to 62.6 µM
In short: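 GeneBLAzer PPARg UAS-bla HEK293H cells carrying a UAS-driven beta-lactamase reporter were plated at 3000 cells/well, preincubated 5 h at 37C, then given compound for 17 h at 37C; LiveBLAzer B/G FRET substrate was read after 1 h at room temperature.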

[5] = qHTS assay to identify small molecule antagonists of the peroxisome proliferator-activated receptor gamma (PPARg) signaling pathway - cell viability counter screen (AID 743194); settings: PPARg-bla HEK293H viability, CellTiter-Glo luminescence, 17 h, co-treated with 50 nM rosiglitazone; series mostly up to 62.6 µM; note: nearly all actives have a fitted effect of over 55% in size
In short: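 PPARg-UAS-bla HEK293H cells were plated, rested 5 h at 37 C, then treated with compounds plus rosiglitazone (50 nM final) for 17 h at 37 C; viability was then read by CellTiter-Glo luminescence after 30 min at room temperature.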

[6] = qHTS assay for small molecule agonists of the antioxidant response element (ARE) signaling pathway (AID 743202; active = well fitted activation curve with a large enough effect in the signal ratio in the repeat runs, not every such curve was filed as active; the % refers to the signal ratio; note: potency is the fitted concentration of half-maximal effect); settings: HepG2 ARE-bla reporter, beta-lactamase FRET, 16 h; series mostly up to 73.3 µM
In short: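 Following a 16 h, 37 C exposure of reporter HepG2 cells (ARE-driven beta-lactamase, 2,000 cells/well) to compounds, FRET substrate was applied for 2 h at room temperature and fluorescence intensity recorded.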

[7] = qHTS assay for small molecule agonists of the antioxidant response element (ARE) signaling pathway - cell viability counter screen (AID 743203; calls by dose curve; note: nearly all actives have a fitted effect of over 55% in size); settings: ARE-bla HepG2 viability, CellTiter-Glo luminescence, 16 h; series mostly up to 73.3 µM
In short: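 Measured in the same wells as the beta-lactamase ARE reporter, this read-out is CellTiter-Glo luminescence from HepG2 ARE-bla cells given compounds for 16 hrs.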

[8] = qHTS assay for small molecule activators of the heat shock response signaling pathway - cell viability counter screen (AID 743209); settings: HSE-bla HeLa viability, CellTiter-Glo luminescence, 5 h; series mostly up to 62.6 µM; note: nearly all actives have a fitted effect of over 50% in size
In short: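 Same-well multiplex: after 2.5 h room-temperature incubation with LiveBLAzer B/G substrate and fluorescence reading, CellTiter-Glo reagent was added to HSE-bla HeLa cells that had received compound for 5 h at 37 C; luminescence read after 30 min.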

[9] = qHTS assay for small molecule activators of the heat shock response signaling pathway (AID 743210; active = well fitted activation curve with a large enough effect in the signal ratio in the repeat runs, with a control signal flat, not every such curve was filed as active; the % refers to the signal ratio); settings: HeLa HSE-bla reporter, beta-lactamase ratio, 5 h; series mostly up to 62.6 µM
In short: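 Heat shock element–beta-lactamase HeLa reporter cells; qHTS with compounds for 5 h at 37 C; detection by FRET substrate fluorescence after 2.5 h at RT.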

[10] = target: Aryl hydrocarbon receptor (Homo sapiens) (UniProt P35869); assay: qHTS assay to identify small molecule that activate the aryl hydrocarbon receptor (AhR) signaling pathway (AID 743085); settings: HepG2 AhR-luc (HG2L7.5c1), luciferase, 24 h; series mostly up to 70.3 µM;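 note: HG2L7.5c1 human HepG2 liver cells with stably integrated DRE-driven firefly reporter; nearly all actives have a fitted effect of over 15% in size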
In short: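 Luminescence (ONE-Glo) from a dioxin-responsive-element luciferase reporter in HG2L7.5c1 HepG2 cells after 24 hr compound exposure at 37C; viability measured by CellTiter-Fluor fluorescence beforehand.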
% is set by controls: 0 for no effect and ±100 for the full control effect.

Peroxisome proliferator-activated receptor gamma (Homo sapiens), sequence (P37231 whole entry, looked up): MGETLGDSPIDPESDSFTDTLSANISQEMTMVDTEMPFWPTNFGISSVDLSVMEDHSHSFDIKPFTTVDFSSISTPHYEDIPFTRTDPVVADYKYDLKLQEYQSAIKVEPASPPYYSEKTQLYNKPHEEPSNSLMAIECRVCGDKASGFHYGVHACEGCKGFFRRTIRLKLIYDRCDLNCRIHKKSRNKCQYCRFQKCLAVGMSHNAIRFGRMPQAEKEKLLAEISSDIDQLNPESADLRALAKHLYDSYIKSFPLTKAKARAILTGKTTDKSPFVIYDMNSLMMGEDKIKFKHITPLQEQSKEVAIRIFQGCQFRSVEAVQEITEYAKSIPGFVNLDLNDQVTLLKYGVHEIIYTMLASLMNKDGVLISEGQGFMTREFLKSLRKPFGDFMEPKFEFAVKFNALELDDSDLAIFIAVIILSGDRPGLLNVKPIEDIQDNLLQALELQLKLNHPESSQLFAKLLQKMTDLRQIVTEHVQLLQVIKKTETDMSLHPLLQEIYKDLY
Aryl hydrocarbon receptor (Homo sapiens), sequence (P35869 whole entry, looked up): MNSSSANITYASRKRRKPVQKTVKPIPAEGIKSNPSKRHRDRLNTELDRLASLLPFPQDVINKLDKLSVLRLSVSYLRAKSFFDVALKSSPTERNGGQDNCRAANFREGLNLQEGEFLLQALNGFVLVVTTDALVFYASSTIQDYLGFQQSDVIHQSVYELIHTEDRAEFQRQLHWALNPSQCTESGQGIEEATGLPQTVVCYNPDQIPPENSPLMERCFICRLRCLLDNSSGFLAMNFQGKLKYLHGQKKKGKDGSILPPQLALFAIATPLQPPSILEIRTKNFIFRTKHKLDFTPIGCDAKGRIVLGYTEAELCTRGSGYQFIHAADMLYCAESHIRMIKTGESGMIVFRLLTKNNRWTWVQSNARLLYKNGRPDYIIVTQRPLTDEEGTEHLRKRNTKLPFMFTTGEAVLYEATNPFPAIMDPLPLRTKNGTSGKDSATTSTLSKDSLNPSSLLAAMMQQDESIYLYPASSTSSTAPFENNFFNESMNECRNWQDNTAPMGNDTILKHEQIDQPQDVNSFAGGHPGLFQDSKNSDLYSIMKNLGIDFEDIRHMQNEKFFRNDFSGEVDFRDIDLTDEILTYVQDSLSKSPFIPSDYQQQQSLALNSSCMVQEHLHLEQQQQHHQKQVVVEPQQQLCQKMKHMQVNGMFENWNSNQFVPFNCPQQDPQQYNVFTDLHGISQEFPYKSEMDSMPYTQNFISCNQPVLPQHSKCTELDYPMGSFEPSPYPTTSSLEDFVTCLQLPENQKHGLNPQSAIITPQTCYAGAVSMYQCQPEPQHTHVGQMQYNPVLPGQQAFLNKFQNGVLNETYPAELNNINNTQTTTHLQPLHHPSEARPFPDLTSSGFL

Cc1c(N=C=O)cccc1N=C=O
inactive: Potency [1] | Potency [2] | Potency [3] | Potency [4] | Potency [5] | Potency [6] | Potency [7] | outcome [8] | outcome [9]

CC(C)CCCCCOC(=O)CS
inactive: Potency [1] | Potency [2] | Potency [3] | Potency [4] | Potency [5] | outcome [8] | outcome [9]

Cc1cccc(C)c1NC(=O)CN1CCCC1
inactive: Potency [1] | Potency [2] | Potency [3] | Potency [4] | Potency [5] | Potency [6] | Potency [7] | outcome [8] | outcome [9]

CCC[Si](OC)(OC)OC
inactive: Potency [1] | Potency [10] | Potency [2] | Potency [6] | Potency [7] | outcome [8] | outcome [9]

CC(C)CCCCCCCOC(=O)c1ccc(C(=O)OCCCCCCCC(C)C)c(C(=O)OCCCCCCCC(C)C)c1
inactive: Potency [1] | Potency [10] | Potency [3] | Potency [4] | Potency [5] | Potency [6] | Potency [7] | outcome [8]

CCCCCCCCCCCCCCCCCCCl
inactive: activity change, negative = cytotoxicity [1] 0.528% [at 8.47 µM] | viability change, negative = cytotoxic [2] -5.7% [at 8.47 µM] | activation [3] -5.7% [at 7.08 µM] | ratio activity, negative = inhibition [4] 3.29% [at 5.95 µM] | activity change, negative = cytotoxicity [5] 3.5% [at 5.95 µM] | activation [6] -2.23% [at 8.36 µM] | viability change, negative = cytotoxic [7] 1.36% [at 8.36 µM] | activity change, negative = cytotoxicity [8] -2.21% [at 5.95 µM] | activation [9] -1.98% [at 5.95 µM]

Cc1nc2sccn2c(=O)c1CCN1CCC(=C(c2ccc(F)cc2)c2ccc(F)cc2)CC1
inactive: Potency [1] | Potency [10] | Potency [5] | Potency [7] | outcome [9]

CC(=O)CC/C=C(\C)CC/C=C(\C)CC/C=C(\C)CCC=C(C)C
inactive: Potency [1] | Potency [2] | Potency [3] | Potency [4] | Potency [5] | Potency [7] | outcome [8] | outcome [9]

CCCCCC1CCC(=O)O1 (stereo not drawn)
inactive: Potency [1] | Potency [2] | Potency [3] | Potency [4] | Potency [6] | Potency [7] | outcome [8] | outcome [9]

CCOc1ccc(NC(C)=O)cc1N
inactive: Potency [1] | Potency [2] | Potency [3] | Potency [4] | Potency [5] | Potency [6] | Potency [7] | outcome [8]

CO[C@@H]1[C@@H](O[C@@H]2O[C@H](C)[C@@H](O[C@H]3C[C@@](C)(O)[C@@H](O)[C@H](C)O3)[C@H](N(C)C)[C@H]2O)[C@@H](CC=O)C[C@@H](C)[C@@H](O[C@@H]2CC[C@H](N(C)C)[C@@H](C)O2)/C=C/C=C/C[C@@H](C)OC(=O)C[C@H]1OC(C)=O
inactive: Potency [1] | Potency [10] | Potency [3] | Potency [4] | Potency [5] | Potency [6] | Potency [7] | outcome [8] | outcome [9]

FC(F)(Cl)C(F)(Cl)Cl
inactive: Potency [1] | Potency [2] | Potency [4] | Potency [6] | Potency [7] | outcome [8] | outcome [9]

C=Cc1ccc(C=C)cc1
inactive: Potency [1] | Potency [2] | Potency [3] | Potency [4] | Potency [6] | Potency [7] | outcome [8] | outcome [9]

CC(C(=O)O)c1ccc(/C=C2\CCCCC2=O)cc1 (stereo not drawn)
inactive: Potency [1] | Potency [2] | Potency [4] | Potency [5] | outcome [8] | outcome [9]
active: Potency [6] 29.8 µM

C1CCN(CN2CCCCC2)CC1
inactive: Potency [1] | Potency [2] | Potency [4] | Potency [5] | Potency [7] | outcome [8] | outcome [9]

CCCCC(CC)COCCC#N (stereo not drawn)
inactive: Potency [1] | Potency [2] | Potency [3] | Potency [5] | Potency [6] | Potency [7] | outcome [8] | outcome [9]

CC(=O)c1cccnc1
inactive: Potency [1] | Potency [2] | Potency [3] | Potency [7] | outcome [8]

O=[N+]([O-])c1ccc(Cl)cc1Cl
inactive: Potency [1] | Potency [2] | Potency [4] | Potency [5] | Potency [7] | outcome [8] | outcome [9]

Cc1cc(C)n(CO)n1
inactive: Potency [1] | Potency [2] | Potency [3] | Potency [5] | Potency [6] | Potency [7] | outcome [8] | outcome [9]

CC(O)CN (stereo not drawn)
inactive: Potency [1] | Potency [2] | Potency [3] | Potency [5] | Potency [6] | Potency [7] | outcome [8]

Cc1c(Nc2ncccc2C(=O)O)cccc1C(F)(F)F
inactive: Potency [1] | Potency [2] | Potency [5] | Potency [7] | outcome [8] | outcome [9]

O=C(O)c1cccc(C(=O)O)c1C(=O)O
inactive: Potency [1] | Potency [2] | Potency [3] | Potency [5] | Potency [7] | outcome [9]

COc1ccc(/C=C/c2cc(OC)cc(=O)o2)cc1
active: Potency [6] 0.443 µM
inactive: Potency [1] | Potency [2] | Potency [3] | Potency [5] | Potency [7] | outcome [8] | outcome [9]

c1ccc(-c2ccc(-c3ccccc3)cc2)cc1
inactive: Potency [1] | Potency [2] | Potency [3] | Potency [5] | Potency [6] | Potency [7] | outcome [8]

O=[N+]([O-])c1ccccc1CCO
inactive: Potency [1] | Potency [2] | Potency [4] | Potency [5] | Potency [7] | outcome [8] | outcome [9]

CCCCOc1ccc(N)cc1
inactive: Potency [1] | Potency [2] | Potency [3] | Potency [5] | Potency [6] | Potency [7] | outcome [8] | outcome [9]
